Myeloid diff 2 – promotes myeloid progenitor differentiation; ER-HoxA9 myeloid progenitors, lysozyme-GFP differentiation, flow cytometry; calls only at 10 µM; 360,000 compounds, 1% hits;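 active means normalized GFP-positive differentiation at or above the plate's own cutoff, the solvent-only control mean plus 3 SD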;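 further: cells exposed to compound for four days before flow analysis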
cardiac RTF act – increases calcium sensitivity of human cardiac regulated thin filaments. AID 493008. IANBD-labeled TnC RTF fluorescence at EC20 calcium; 0% EC20 calcium, 100% full calcium. P19429+P45379. 340,000 compounds, 0.24% hits. activation, % at 7.2 µM;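 active means activation above the mean over all tested compounds plus 3 SD, cut at about 30% in these data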;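 further: rise in fluorescence read as greater calcium sensitivity of cardiac thin filaments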
RTF Ca sens inh – cardiac RTF calcium desensitization; P19429+P45379; IANBD-labeled cardiac RTF, Ca2+ fluorescence; inhibition, % at 7.15 µM; 340,000 compounds, 0.12% hits;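 active means inhibition above the mean inhibition of all tested compounds plus 3 SD, cut at about 17% in these data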;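 further: assay run at fixed EC70 calcium of 1.6 mM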
CRFR2-BP ag – agonists of human CRF-binding protein/CRF-R2 receptor complex; HEK293 CRF-R2/CRF-BP, calcium dye fluorescence (FLIPR); percent of saturating CRF peptide response; 350,000 compounds, 0.46% hits; activation, % at 13.2 µM; AID 588473;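 active means activation of at least 50%, plus an integration ratio under a set limit after plate pattern correction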;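 further: plate controls were neutral control wells without compound for no effect and CRF at EC100 for full effect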
CRFR2-BP antag – antagonists of CRF-binding protein/CRF-R2 receptor complex. 350,000 compounds, 0.59% hits. HEK293 CRF-R2/CRF-BP, CRF-induced calcium fluorescence. inhibition, % at 11.8 µM;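 active means inhibition of the ligand-induced calcium signal above about 50% at the single tested concentration, limit read from the data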
Myeloid diff CP1 – compounds promoting myeloid differentiation. shares compounds with Myeloid diff 2. ER-HoxA9 myeloid progenitors, GFP/Mac1 double-positive flow. calls only. 2,300 compounds, 2% hits. AID 651706;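 active means share of green or green-and-red cells above 9 and 9% in run 1 or 4 and 3% in run 2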
GFP autofluor – counter-screen for myeloid differentiation promoters: compound fluorescence. shares compounds with Myeloid diff 2. ER-HoxA9 myeloid progenitors, no estrogen, GFP autofluorescence flow cytometry; vehicle wells 0%, positive control 100%. fluorescence response, % (concentration not given with the values). 2,300 compounds, 7.4% hits. AID 651707;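 active means over 5% cells positive for green fluorescent reporter, or over 2% positive for both it and APC stain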;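 further: range taken on the double positive population between DMSO and positive control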
The depositor's hits bear a star; i = inactive; ? = inconclusive; / = no result given; + = active, no number. This is a sample that favours compounds with a hit; in the whole collection about 2.2% have one here.

SMILES	Myeloid diff 2	cardiac RTF act	RTF Ca sens inh	CRFR2-BP ag	CRFR2-BP antag	Myeloid diff CP1	GFP autofluor
COc1ccc(/C=N/NC2=NS(=O)(=O)c3ccccc32)cc1OC(C)=O	i	1	-7	-1	6	i	0
CC1=C(C(=O)OC(C)C)C(c2cccs2)N2C(=O)CCSC2=N1 (stereo not drawn)	i	-2	-1	-3	-16	i	0
O=[N+]([O-])c1ccc(NS(=O)(=O)c2ccc(Cl)c(Cl)c2)cc1	i	/	/	/	/	/	/
O=S(=O)(c1ccc2c(c1)OCCO2)N1CCC(c2nc3ccc(Cl)cc3[nH]2)CC1	i	1	3	1	-57	i	0
O=[N+]([O-])c1cccc(NC(=S)N2CCc3ccccc32)c1	i	-3	1	1	-10	i	1
COC1OC(c2ccccc2)=C(c2cnc(N)nc2)c2ccc(F)cc21 (stereo not drawn)	i	/	/	/	/	/	/
CCOC(=O)CC1C(=O)NCCN1C(=O)c1ccc(C)cc1 (stereo not drawn)	i	3	3	0	-4	/	/
Cc1ccc(-c2nnc(N(C)C(=O)c3cccnc3)s2)cc1	i	-4	-11	1	-11	i	0
CC(O)C(=O)N/N=C/c1ccccc1C(=O)O (stereo not drawn)	i	-1	-5	0	-15	i	0
COc1cc(CNc2ccc(N3CCN(C(C)=O)CC3)cc2)ccc1OCc1ccc(F)cc1	i	7	-1	3	-53	i	0
COc1ccc(OC)c(NC(=O)CNC(=O)c2ccc([N+](=O)[O-])cc2)c1	i	-3	-4	0	-8	i	0
c1ccc2c(c1)CCc1c(-c3ccncc3)n[nH]c1-2	+	1	-7	-2	-13	i	0
O=C(NNC(=O)C12CC3CC(CC(C3)C1)C2)c1ccccc1[N+](=O)[O-]	i	-6	-16	1	-2	i	0
Cc1ccccc1NC(=O)c1cccc(S(=O)(=O)N2CCCCC2)c1	i	-1	1	1	-2	/	/
O=S(=O)(Nc1nc2ccccc2nc1NCCO)c1cccc(Cl)c1	i	17	-9	-3	27	i	0
O=C(CSc1nc2ccccc2n1CC(=O)N1CCCC1)NCc1ccc2c(c1)OCO2	i	-3	-7	0	7	i	0
O=C(COc1ccccc1)NCC(=O)NC1CCCCC1	i	0	3	2	-2	/	/
CCN(CC)CCNC(=O)c1cc2c(-c3ccc(Cl)cc3)nn(C)c2s1	+	2	-1	1	-7	i	0
CCOC(=O)C(=CNc1cc(C)nn1-c1ccccc1)C(=O)OCC	i	-3	0	6	16	i	0
O=C(COC(=O)c1ccccc1O)NC(=O)c1ccc(OC(F)F)cc1	i	-2	-8	0	0	/	/
CN1CCN(S(=O)(=O)c2cccc(C(=O)Nc3ccccc3N3CCCCC3)c2)CC1	i	-17	-4	1	-13	i	0
Cc1ccc(C)n1NC(=O)c1cccs1	i	-3	-4	0	-3	i	0
O=[N+]([O-])c1ccccc1SN(Cc1ccccc1)c1ccccn1	i	5	4	-2	3	i	0
COc1ccc(CC(=O)NC2CCN(CC(=O)N3CCCc4ccccc43)CC2)cc1OC	i	0	2	1	-2	i	0
O=C1CN(C(=O)COC(=O)CCSc2ccccc2Cl)c2ccccc2N1	+	-5	3	3	-6	i	0
Cc1ccc(NC(=O)COC(=O)C2=NN(c3ccccc3)C(=O)CC2)c(Br)c1	i	-4	3	1	-2	/	/
COc1ccc2nc(C)cc(SCC(=O)NNC(=O)COc3ccc(C)cc3)c2c1	i	-1	-12	2	15	i	0
O=C(Nc1ccccc1[N+](=O)[O-])c1cccc(N2C(=O)CCC2=O)c1	?	1	-5	-3	24	/	/
CCN(C[C@H]1N[C@@](CC)(C(=O)OC)[C@H]2C(=O)N(Cc3ccccc3)C(=O)[C@@H]12)S(=O)(=O)c1ccc(OC)cc1	i	-5	-5	-2	9	i	0
